Screening results deposited in PubChem by several laboratories.
Hits are enriched below; roughly 2.5% of the tested compounds scored in any of these assays.
TROY signal inh: inhibitors of TROY-driven NF-kB signaling, primary screen, Q293 LMP1-TROYcd cells, NF-kB luciferase, uHTS; Q293 LMP1-TROYcd NF-kB luciferase reporter, 4 h; inhibition, % at 10 µM; 360,000 tested, 0.98% active;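 active = compounds whose plate-normalised and pattern-corrected inhibition of the luciferase reporter signal at the single screening dose is 50% or more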
LGR2 antag: inhibitors of bursicon-induced LGR2 CRE-luciferase signal, primary screen, cell-based, HEK293, CRE-luciferase reporter, bursicon stimulation | bursicon-stimulated, 4 h | 380,000 tested, 0.35% active | AID 720647, 2013 | inhibition, % at 9.99 µM;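 active = drop in luminescence signal, shown as inhibition above about 50% in the replicate tests, limit read from the data, passing the limit was not always enough; inconclusive = probably only some replicates passing the limit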;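 also: agonist challenge used bursicon conditioned medium at about half maximal strength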
EWS-Fli inh: EWS/Fli-driven NR0B1 reporter inhibitors, primary screen, A673 cells, NR0B1 luciferase, luminescence, MLPCN library; 350,000 tested, 0.67% active; inhibition, % at 12.6 µM; viability-normalised;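 active = mean inhibition of at least 50% after viability correction, with every replicate also passing that limit; inconclusive = mean reaches 50% but only one of two replicates passes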;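 also: firefly luciferase signal divided by Alamar Blue viability fluorescence both relative to DMSO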
EBV LMP1 NFkB: EBV LMP1-driven NF-kappaB luciferase reporter inhibitors, primary screen, cell-based, luminescence, single point | LMP1-induced NF-kappaB luciferase reporter cells | inhibition, % at 12.5 µM | 350,000 tested, 0.69% active | AID 504558, 2011; in the data active = inhibition above about 41%; inconclusive = no clear call, values can overlap the other calls
TWEAK Fn14 block: inhibitors of TWEAK-Fn14 signaling, primary screen, luciferase reporter cells, uHTS. AID 1159606, 2016. TWEAK-stimulated Fn14 reporter cells, luciferase luminescence, 8 h. 360,000 tested, 2% active. inhibition, % at 10 µM; in the data active = inhibition above about 50%
Of the large screens only hits and unclear results are named; the others gave an inactive call.

COc1ccccc1-c1noc(-c2ccccc2)n1	EBV LMP1 NFkB 47.2 (no result: LGR2 antag, EWS-Fli inh)
Cc1ccc(C(=O)Nc2cccc(C(F)(F)F)c2)cc1NC(=O)c1ccno1	EBV LMP1 NFkB 46
Cc1ccsc1/C=N\NC(=O)c1ccc2c(c1)OCO2	none (no result: LGR2 antag, EWS-Fli inh)
COC(=O)[C@@H]1C[C@]2(OC(=O)c3ccccc3)C=CC(=O)C[C@@H]2N1C(=O)OCc1ccccc1	TWEAK Fn14 block 51
C/C(=C\c1ccc(N)cc1)c1nc2ccccc2[nH]1	none
COc1ccc2c3c([nH]c2c1)[C@@H](CO)N(C(=O)C1CCOCC1)CC31CCN(C(=O)NC(C)C)CC1	none (no result: TROY signal inh, EBV LMP1 NFkB, TWEAK Fn14 block)
Cc1nn(CCc2nn[nH]n2)c2nc(C(F)(F)F)cc(C(F)(F)F)c12	none (no result: LGR2 antag, EWS-Fli inh)
CCCCC(=O)NC(c1ccc(Cl)cc1Cl)c1ccc2cccnc2c1O (stereo not given)	EBV LMP1 NFkB 69
C[C@@H]1CN([C@@H](C)CO)C(=O)c2cccc(NC(=O)c3ccncc3)c2O[C@H]1CN(C)S(=O)(=O)c1ccc(Cl)cc1	none (no result: TROY signal inh, LGR2 antag, EBV LMP1 NFkB, TWEAK Fn14 block)
Cc1cc(C)nc(CCNC(=O)c2cc(COc3ccc(F)cc3F)on2)n1	none
COc1ccc(C(=O)N[C@H](C(=O)Nc2nc3ccccc3[nH]2)C(C)C)cc1	EWS-Fli inh inconclusive
O=C(Nc1ccc(F)cc1)Nc1nnc(-c2ccncc2)s1	none (no result: EWS-Fli inh)
O=C(O)c1ccc(S(=O)(=O)NN=Cc2c[nH]c3ccccc23)cc1	none
CCCc1nc2oc3c(Cl)ncnc3c2c2c1CCCC2	none
CO[C@@H]1CN(C)C(=O)c2ccc(NS(=O)(=O)c3ccc(Oc4ccccc4)cc3)cc2OC[C@@H](C)NC[C@@H]1C	none (no result: TROY signal inh, EBV LMP1 NFkB, TWEAK Fn14 block)
COc1ccc(NC(=O)Nc2ccc3c(c2)C(=O)N([C@H](C)CO)C[C@H](C)[C@H](CN(C)S(C)(=O)=O)OCCCC[C@H](C)O3)cc1	none (no result: TROY signal inh, EBV LMP1 NFkB, TWEAK Fn14 block)
C[C@@H]1CN([C@H](C)CO)C(=O)c2cc(NC(=O)C3CC3)ccc2O[C@H]1CN(C)C(=O)Nc1cccc2ccccc12	none (no result: TROY signal inh, EBV LMP1 NFkB, TWEAK Fn14 block)
O=C(/C=C/c1cccc([N+](=O)[O-])c1)n1cnc2ccccc21	EWS-Fli inh 65, TWEAK Fn14 block 103
COc1cccc(CN2CCC2(C)C(=O)Nc2cccc(NS(C)(=O)=O)c2)c1OC (stereo not given)	TWEAK Fn14 block 67 (no result: EBV LMP1 NFkB)
Cc1cc(=O)n2c3ccccc3n(CC(O)CN3CCN(CCO)CC3)c2c1C#N (stereo not given)	TWEAK Fn14 block 68
CCOc1ccc(NC(=O)Nc2ccc3nsnc3c2)cc1	none
O=c1cc(-c2ccc(Cl)cc2)oc(=O)[nH]1	none (no result: LGR2 antag)
COc1ccc(C)c2sc(N(CCCN(C)C)C(=O)c3ccc(S(=O)(=O)N4CCc5ccccc5C4)cc3)nc12	EWS-Fli inh 58
C[C@@H]1CCCCO[C@H](CN(C)Cc2ccc3c(c2)OCO3)[C@H](C)CN([C@H](C)CO)C(=O)c2cc(NC(=O)Nc3cccc4ccccc34)ccc2O1	none (no result: TROY signal inh, EBV LMP1 NFkB, TWEAK Fn14 block)
O=C(CN1CCOCC1)NCC[C@H]1CC[C@H](NC(=O)c2ccccc2F)[C@@H](CO)O1	none (no result: TROY signal inh, EBV LMP1 NFkB, TWEAK Fn14 block)
COc1ccc(S(=O)(=O)N(C)C[C@H]2Oc3ccc(NC(=O)C4CC4)cc3CC(=O)N([C@H](C)CO)C[C@@H]2C)cc1	none (no result: TROY signal inh, EBV LMP1 NFkB, TWEAK Fn14 block)
Clc1ccc(OCc2nnc3n2N=C(c2ccc4c(c2)OCCO4)CS3)c(Cl)c1	TROY signal inh 60, TWEAK Fn14 block 53 (no result: LGR2 antag, EWS-Fli inh)
CC1(C)CC(=O)C2=C(C1)c1c(ccc3ccccc13)NC2c1cc([N+](=O)[O-])cc([N+](=O)[O-])c1O (stereo not given)	TROY signal inh 53
CCCCN(C)CCNC(=O)c1cc(-c2cccnc2)nc2ccc(S(=O)(=O)N3CCC(C)CC3)cc12	none (no result: EWS-Fli inh)
COCCNC(=O)C1CCC(Cn2c(=S)[nH]c3ccccc3c2=O)CC1 (stereo not given)	none (no result: LGR2 antag, EWS-Fli inh)
O=C(NCC1CCCO1)c1cc2c([nH]c3ccccc32)c(-c2cccc(Cl)c2)n1 (stereo not given)	TWEAK Fn14 block 56 (no result: LGR2 antag, EWS-Fli inh)
Oc1ccc2ccccc2c1N=Nc1ccccn1	EBV LMP1 NFkB 63.0 (no result: LGR2 antag, EWS-Fli inh)
O=C(COC(=O)c1ccccc1[N+](=O)[O-])c1ccc(C2CCCCC2)cc1	TROY signal inh 78, TWEAK Fn14 block 81 (no result: LGR2 antag, EWS-Fli inh)
O=C(CNC(=O)c1ccco1)Nc1ccc2c(c1)OCCO2	TROY signal inh 71, TWEAK Fn14 block 86
COc1ccc2nc(N3CCCCC3)c(/C=C3\SC(=S)NC3=O)cc2c1	TROY signal inh 64
Cc1ccc(Cl)cc1NC(=O)COC(=O)C1CCCC1	none (no result: LGR2 antag, EWS-Fli inh)
COC(=O)c1cc(OC)c(OC)cc1NCC(=O)Nc1ccc(OC)c(OC)c1	none (no result: EWS-Fli inh)
C[C@@H](NC(=O)C[C@H]1CC[C@@H](NC(=O)Cc2ccccn2)[C@H](CO)O1)c1ccccc1	none (no result: TROY signal inh, EBV LMP1 NFkB, TWEAK Fn14 block)
O=C(Cc1ccncc1)Nc1ccc2c(c1)[C@H]1C[C@@H](CC(=O)N3CCc4ccccc4C3)O[C@H](CO)[C@H]1O2	none (no result: TROY signal inh, EBV LMP1 NFkB, TWEAK Fn14 block)
CC(=O)Nc1ccc(S(=O)(=O)c2ccnc3cc(Cl)ccc23)cc1	LGR2 antag inconclusive, TWEAK Fn14 block 77
C[C@@H]1CN([C@H](C)CO)C(=O)c2cccc(NC(=O)C3CCOCC3)c2O[C@H]1CN(C)Cc1ccccc1	none (no result: TROY signal inh, EBV LMP1 NFkB, TWEAK Fn14 block)
CCn1c(=O)c2cc(C(=O)NCc3cccs3)sc2c2ccccc21	EBV LMP1 NFkB 52
C[C@H](CO)N1C[C@H](C)[C@H](CN(C)C(=O)Nc2ccc(F)cc2)Oc2c(NC(=O)Nc3ccc(F)cc3)cccc2C1=O	none (no result: TROY signal inh, EBV LMP1 NFkB, TWEAK Fn14 block)
CC1(C)CC(=O)C2=C(C1)c1c(ccc3ccccc13)NC2c1ccc(C(=O)O)cc1 (stereo not given)	none
CN(C)C(=O)c1cc([N+](=O)[O-])cc([N+](=O)[O-])c1N(C)C	TWEAK Fn14 block 107 (no result: LGR2 antag, EWS-Fli inh)
Cc1c(O)ccc(/C(Cc2ccc3ccccc3n2)=N\O)c1O	none (no result: LGR2 antag, EWS-Fli inh)
Cc1ccccc1NC(=O)C(Cl)=C(Cl)Cl	EBV LMP1 NFkB 90
CC(C)CC(NC(=O)c1ccco1)C(=O)Nc1ccc2c(c1)OCCO2 (stereo not given)	TWEAK Fn14 block 76
Cc1nnc(N2C(=O)c3cccc4c([N+](=O)[O-])ccc(c34)C2=O)s1	EWS-Fli inh 68
COc1ccc(S(=O)(=O)N2CCC(C(=O)NC3CC3)CC2)cc1OC	EBV LMP1 NFkB 67 (no result: EWS-Fli inh)
CCOC(=O)C(CCCOc1ccccc1)C(=O)OCC	TWEAK Fn14 block 63 (no result: TROY signal inh, LGR2 antag, EWS-Fli inh)
CC1CCCC(NC(=O)CCNC(=O)c2ccc([N+](=O)[O-])cc2)C1C (stereo not given)	TWEAK Fn14 block 76
CCCC#Cc1ccc([C@H]2[C@H]3CN(S(=O)(=O)Cc4ccccc4)CCCCN3[C@H]2CO)cc1	none (no result: TROY signal inh, EBV LMP1 NFkB, TWEAK Fn14 block)
O=C(Nc1ccccc1-c1nnn(CC(=O)N2CCc3ccccc3C2)n1)C1CCC1	TWEAK Fn14 block 71.1 (no result: TROY signal inh, LGR2 antag, EWS-Fli inh)
